Results filed as inconclusive are left out. A call without a number means that no potency is given here. The source made the active and inactive calls. Calls follow the shape of the dose curve; as a rule, active = well fitted inhibition curve with a large enough effect; inconclusive = small, poorly fitted or top-dose-only effect; inactive = flat fitted curve, though single readings scatter.
assay: CHOP2 Reporter Counterscreen Assay for Inhibitors of Ubiquitin-specific Protease USP2a; settings: purified enterokinase, fluorogenic substrate, 485/531 nm; series mostly up to 38.3 µM;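 also: activated enterokinase alone at 50 pM in a cell-free format rather than USP2a or CHOP2; nearly all actives have a fitted effect of over 55% in size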
Procedure, shortened: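 Cell-free counterscreen with pre-activated enterokinase alone (50 pM final) in 20mM Tris-HCl pH 8.0, 2mM CaCl2, 2mM beta-mercaptoethanol, 0.05% CHAPS; compound preincubation 30 min RT, reporter substrate 25nM final, fluorescence read after 10 min (Ex 485/Em 531).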
Potency is read from the fitted curve at half-maximal effect.

Compound | Potency
C[C@H](CO)N1C[C@H](C)[C@@H](CN(C)S(=O)(=O)c2ccc(Cl)cc2)Oc2ccc(NS(=O)(=O)c3ccccc3)cc2CC1=O | inactive
CCOC(=O)CN1C(=O)S/C(=C/c2ccc(O)c([N+](=O)[O-])c2)C1=O | inactive
O=C(NCC(c1cccnc1)N1CCN(c2ccc(F)cc2)CC1)OCc1ccccc1 (stereo not given) | inactive
COCc1cc(C)nc(SCC[N+](C)(C)CC(=O)Nc2cccc(C(F)(F)F)c2)c1C#N | inactive
Cc1noc(/C=C/c2ccco2)c1S(=O)(=O)N1CCC(C(=O)N2CCc3ccccc3C2)CC1 | inactive
CCCOC(=O)CCCCC1SCC(NC(=O)OC)C1NC(=O)OC (stereo not given) | inactive
CC(=O)c1cccc(NC(=O)C(C)OC(=O)c2cc(=O)[nH]c3ccccc23)c1 (stereo not given) | 1 µM (active)
O=C(COc1ccccc1)N1CCN(C(=O)Cc2ccccc2)CC1 | inactive
O=C(CSc1nccc(=O)[nH]1)N1N=C2/C(=C/c3ccco3)CCCC2C1c1ccco1 (stereo not given) | 8.91 µM (active)
C=C(C)COc1ccc(-c2[nH]ncc2Oc2ccccc2OCC)c(O)c1 | inactive
C=CC[C@@H](CC(=O)N(CCO)Cc1ccccc1)C(=O)NCCOC(=O)[C@H](CC=C)CC(=O)OC(C)(C)C | inactive
C[C@](N)(Cc1ccc(O)c(O)c1)C(=O)O | inactive
Cc1ccccc1OCc1nc2ccccc2c(=O)n1N | inactive
CCN(C[C@H]1N[C@@](CC)(C(=O)OC)[C@H]2C(=O)N(Cc3ccccc3)C(=O)[C@@H]12)C(=O)Nc1ccc(C)cc1 | inactive
O=C(O)C1CCN1C1CCCCC1 (stereo not given) | inactive
CN1CCN(Cc2c(O)ccc3c(=O)c(Oc4ccccc4Cl)c(C(F)(F)F)oc23)CC1 | inactive
Cc1cc(NC(=O)COC(=O)CCCOc2ccc(Cl)cc2C)no1 | inactive
COc1c(/C=C2\SC(=Nc3ccccc3Cl)NC2=O)cccc1[N+](=O)[O-] | inactive
CC(C)OCCCNC(=O)c1c(N)n(/N=C/c2ccccn2)c2nc3ccccc3nc12 | inactive
COc1cc2cc(CN(CCN3CCCC3)C(=O)Nc3ccc(F)cc3)c(=O)[nH]c2cc1OC | inactive
O=C(O)/C=C/c1ccc(S(=O)(=O)Nc2ccccc2C(=O)Nc2ccc(F)cc2)cc1 | inactive
O=C(CNC(=O)C1CCCCC1)NC1=NCCS1 | inactive
Cc1ccc(Nc2nc(N)nc(CN3CCN(C(=O)c4ccco4)CC3)n2)cc1Cl | inactive
Nc1c(C(=O)Nc2ccc3c(c2)OCCO3)nnn1CCc1ccccc1 | inactive
O=C(CSCc1cnn(-c2ccccc2)c1-n1cccc1)NCC1CCCO1 (stereo not given) | inactive
